{"source": "PubChem BioAssay (EPA / NIEHS)", "note": "Active and inactive are the calls of the source. The calls were made as follows: active = hit-call score of the fitted dose curve at least 0.9, where 1 is the maximum; inactive = score below 0.9.", "data": [{"biological_target": "Bile acid receptor (Homo sapiens) (UniProt Q96RI1)", "sequence (Q96RI1 whole entry, looked up)": "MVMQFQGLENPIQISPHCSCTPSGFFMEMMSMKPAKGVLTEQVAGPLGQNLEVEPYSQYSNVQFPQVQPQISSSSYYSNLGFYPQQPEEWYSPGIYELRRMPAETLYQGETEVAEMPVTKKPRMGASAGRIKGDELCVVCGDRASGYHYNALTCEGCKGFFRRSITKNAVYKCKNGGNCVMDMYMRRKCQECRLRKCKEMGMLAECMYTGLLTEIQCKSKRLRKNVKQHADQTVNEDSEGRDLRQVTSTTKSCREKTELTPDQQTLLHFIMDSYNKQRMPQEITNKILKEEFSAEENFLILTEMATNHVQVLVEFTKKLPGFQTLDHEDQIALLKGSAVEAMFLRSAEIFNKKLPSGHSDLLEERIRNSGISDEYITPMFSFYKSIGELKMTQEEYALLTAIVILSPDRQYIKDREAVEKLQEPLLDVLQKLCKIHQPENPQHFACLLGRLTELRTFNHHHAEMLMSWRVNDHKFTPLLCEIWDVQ", "test": "ATG_IR1_CIS: Attagene CIS-FACTORIAL HepG2 Assay for human Nuclear Receptor Subfamily 1 Group H Member 4 (NR1H4), IR1 submotif (AID 2282946)", "settings": "IR1 reporter transcription, actives raise or lower the signal", "protocol": "ATG_CIS is a cell-based, multiplexed-readout assay that uses HepG2, a human liver cell line, with measurements taken at 24 hours after chemical dosing in a 24-well plate.ATG_IR1_CIS is one of 52 assay component(s) measured or calculated from the ATG_CIS assay. It is designed to make measurements of mRNA induction, a form of inducible reporter, as detected with fluorescence intensity signals by Reverse transcription polymerase chain reaction (RT-PCR) and Capillary electrophoresis technology.Data from the assay component ATG_IR1_CIS was analyzed into 1 assay endpoint. This assay endpoint, ATG_IR1_CIS, was analyzed with bidirectional fitting relative to DMSO as the negative control and baseline of activity. Using a type of inducible reporter, measures of mRNA for gain or loss-of-signal activity can be used to understand the reporter gene at the transcription factor-level as they relate to the gene NR1H4. Furthermore, this assay endpoint can be referred to as a primary readout, because this assay has produced multiple assay endpoints where this one serves a reporter gene function. To generalize the intended target to other relatable targets, this assay endpoint is annotated to the nuclear receptor intended target family, where the subfamily is non-steroidal.\nHuman liver HepG2 cells are transiently transfected with multiple reporter transcription units (MRTUs) in 6-well plates using FuGene 6 reagent (Roche; 3 ml FuGene/1 mg DNA). The MRTU constructs are regulated by a cis-regulating element (promoter). […] A major difference between the CIS and TRANS system is that in CIS activities of endogenous TFs are measured, whereas the TRANS assay evaluates changes in activities of exogenous, chimeric NR-Gal4 proteins. […] At the end of 24 hour incubation, total RNA was isolated using TriZol reagent (Invitrogen). The isolated RNA is then reverse-transcribed using oligo(dT) primer and Mo-MLV reverse transcriptase (Invitrogen) with DNAse I (Ambion) treatment for 30 min. The one-tenth of the produced cDNA was amplified by PCR using Taq DNA polymerase (Invitrogen) and two reporter sequence-specific primers. The PCR products were fluorescently labeled by primer extension with 6-arboxyfluorescein (6-FAM) 5'-labeled reporter sequence-specific primer (2 min at 95 C, 20 s at 68 C and 10 min at 72 C) and these products were digested with 5U of HpaI (New England Biolabs) for 2h at 37 C. The fragments were purified using Qiaquick PCR columns (Qiagen), analyzed on an ABI 3130xL genetic analyzer (Applied Biosystems) with peak positions identified by using a set of X-rhodamine (ROX)-labeled MapMarker1000 molecular weight standards (BioVentures). The raw capillary electrophoresis data was processed using Attagraph software (Attagene).", "values": [{"compound": "O=C1CCC(=O)N1", "outcome": "inactive"}, {"compound": "CCC(=O)OC/C=C(\\C)CCC=C(C)C", "outcome": "inactive"}, {"compound": "CN(C)CCC=C1c2ccccc2CCc2ccccc21", "outcome": "inactive"}, {"compound": "CN1CCc2cccc3c2[C@H]1Cc1ccc(O)c(O)c1-3", "outcome": "inactive"}, {"compound": "CC(=O)CC(=O)N(C)C", "outcome": "inactive"}, {"compound": "CC(=O)c1ccc2ccccc2c1", "outcome": "inactive"}, {"compound": "CC1=C(C=O)C(C)(C)CCC1", "outcome": "inactive"}, {"compound": "CN(C)c1ccc(C=O)cc1", "outcome": "inactive"}, {"compound": "CCC(C)(C)c1cc(O)c(C(C)(C)CC)cc1O", "AC50": "24.2 µM (active)"}, {"compound": "C=CC(=O)OCC(CO)(COC(=O)C=C)COC(=O)C=C", "AC50": "26 µM (active)"}, {"compound": "CCC(=O)OCC=Cc1ccccc1", "outcome": "inactive"}, {"compound": "CC1=CC(C)C(C=O)C(C)C1", "note": "(stereo not given) (tested in a mixture with another compound)", "outcome": "inactive"}, {"compound": "CCO[Si](CCC#N)(OCC)OCC", "outcome": "inactive"}, {"compound": "CC(C)(O)CCc1ccccc1", "outcome": "inactive"}, {"compound": "CCn1cc(C(=O)O)c(=O)c2ccc(C)nc21", "outcome": "inactive"}, {"compound": "OC[C@H]1O[C@@H](O[C@H]2[C@H](O)[C@@H](O)[C@H](O)O[C@@H]2CO)[C@H](O)[C@@H](O)[C@H]1O", "outcome": "inactive"}, {"compound": "O=S(=O)(O)c1cc(S(=O)(=O)O)c2c(N=Nc3ccccc3)c(O)ccc2c1", "outcome": "inactive"}, {"compound": "O=c1cc[nH]cc1", "outcome": "inactive"}, {"compound": "CC(=O)c1ccc(O)cc1", "outcome": "inactive"}, {"compound": "C=CCOCC(O)CO", "note": "(stereo not given)", "outcome": "inactive"}, {"compound": "CCCCCCCCOS(=O)(=O)O", "outcome": "inactive"}, {"compound": "CC(=O)C1=C(C)[C@@H]2C[C@@]3(C1)[C@H](C)CC[C@H]3C2(C)C", "outcome": "inactive"}, {"compound": "CC(C)CCOC(=O)CC(C)C", "outcome": "inactive"}, {"compound": "[Cl][Dy]([Cl])[Cl]", "outcome": "inactive"}, {"compound": "CCC=C(C)C=O", "outcome": "inactive"}, {"compound": "COc1ccc(N)c(C)c1", "outcome": "inactive"}, {"compound": "CCCCCc1cccc(=O)o1", "outcome": "inactive"}, {"compound": "Brc1cc(Br)cc(Br)c1", "outcome": "inactive"}, {"compound": "CC(C)C(=O)OCC=Cc1ccccc1", "outcome": "inactive"}, {"compound": "c1ccc(Cc2ccccc2)cc1", "outcome": "inactive"}, {"compound": "O=C1OCc2ccccc21", "outcome": "inactive"}, {"compound": "CC(=N[Si](C)(C)C)O[Si](C)(C)C", "outcome": "inactive"}, {"compound": "CCC(=O)OC(C)(C)C1CC=C(C)CC1", "note": "(stereo not given)", "outcome": "inactive"}, {"compound": "CC1COC(=O)O1", "note": "(stereo not given)", "outcome": "inactive"}, {"compound": "Cc1ccccc1S", "AC50": "55.7 µM (active)"}, {"compound": "C=CC(C)(CCC=C(C)C)OC(=O)CC", "note": "(stereo not given)", "outcome": "inactive"}, {"compound": "CCc1cccc(O)c1", "outcome": "inactive"}, {"compound": "NC(N)=S", "outcome": "inactive"}, {"compound": "O=C1OC2(c3ccc(O)cc3Oc3cc(O)ccc32)c2ccccc21", "outcome": "inactive"}, {"compound": "CC(O)COCC(C)O", "note": "(stereo not given)", "outcome": "inactive"}]}]}
